Screening results: PubChem BioAssay, National Center for Advancing Translational Sciences (NCATS)
PKM2 act = activators of human pyruvate kinase M2; P14618; purified PKM2, Kinase-Glo ATP luminescence, activation; response scale: 0% is enzyme alone, no compound; Potency, µM (titrated, usually from 57.5 µM), usual class: activators; hit rate 0.34% among 260,000; AID 1631; further: nearly all actives have a fitted effect of over 55% in size
Target sequence (P14618 whole entry, looked up): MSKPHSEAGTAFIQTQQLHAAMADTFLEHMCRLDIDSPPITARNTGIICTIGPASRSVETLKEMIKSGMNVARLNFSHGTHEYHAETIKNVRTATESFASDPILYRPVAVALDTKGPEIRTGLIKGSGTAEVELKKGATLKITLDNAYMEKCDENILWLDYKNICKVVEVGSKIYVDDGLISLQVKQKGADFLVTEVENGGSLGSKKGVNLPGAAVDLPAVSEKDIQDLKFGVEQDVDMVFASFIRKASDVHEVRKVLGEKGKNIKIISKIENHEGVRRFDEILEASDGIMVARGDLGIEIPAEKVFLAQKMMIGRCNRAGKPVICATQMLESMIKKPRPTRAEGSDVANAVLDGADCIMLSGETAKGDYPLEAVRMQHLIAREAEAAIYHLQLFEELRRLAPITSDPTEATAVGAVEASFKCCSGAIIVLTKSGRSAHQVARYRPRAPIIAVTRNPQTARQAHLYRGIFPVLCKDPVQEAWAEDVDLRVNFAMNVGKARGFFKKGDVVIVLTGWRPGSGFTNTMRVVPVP
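hPK-M2, >95% pure; 0.1 mM ADP / 0.5 mM PEP final; imidazole pH7.2 buffer w/ 7 mM MgCl2, 50 mM KCl; 1 h RT; Kinase-Glo lum. Intermediate enzyme activity for dual inhibitor/activator qHTS.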
KDM4E inh = JMJD2E (human) inhibition. B2RXH2. JMJD2E catalytic domain, FDH-coupled NADH fluorescence (FDH is formaldehyde dehydrogenase). Potency, µM (highest dose often 57.1 µM), most hits filed as inhibitors. hit rate 1.6% among 230,000; active means well fitted inhibition curve with a large enough effect, not every such curve was filed as active; inconclusive means small, poorly fitted or top-dose-only effect, or another doubt; inactive means no such curve, though single readings can be large or run the other way; further: nearly all actives have a fitted effect of over 50% in size
APE1 inh = APE1 (human) endonuclease inhibition; P27695; recombinant APE1, TAMRA/BHQ-2 abasic DNA cleavage fluorescence; Potency, µM (titrated, usually from 65.8 µM), actives largely listed as inhibitors; hit rate 0.35% among 350,000; further: nearly all actives have a fitted effect of over 55% in size
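Endonuclease cleavage of a quenched abasic-site DNA duplex (50 nM) by APE1 (0.75 nM) was tracked by TAMRA dequenching. Compounds were preincubated with enzyme 15 min at room temperature; data normalized to buffer-only and DMSO wells plus NSC13755 control.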
RECQ1 inh-1 = blocks DNA unwinding by human RECQ1 | Potency, µM (series often up to 57.3 µM), hits mostly inhibitors | hit rate 0.54% among 240,000 | P46063 | AID 2549 | RECQ1 DNA unwinding, red fluorescence kinetic read; further: nearly all actives have a fitted effect of over 30% in size
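RECQ1T1 50 nM; forked duplex (20 bp + 30-nt ss tails) 200 nM, ATP 2 mM final; pH 8.0, 2 mM MgCl2, 2.5 ug/ml poly(dI-dC); 15 min compound preincubation; discontinuous kinetic read over 2 h at RT.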
BLM inh = inhibitors of human Bloom syndrome helicase BLM | hit rate 0.2% among 350,000 | recombinant BLM DNA unwinding, fluorescence dequenching | P54132 | Potency, µM (highest dose often 56.1 µM), actives largely listed as inhibitors; further: nearly all actives have a fitted effect of over 35% in size
RECQ1 inh conf = confirmation of human RECQ1 helicase inhibitors; shares compounds with RECQ1 inh-1; RECQ1 helicase DNA unwinding, fluorescence; Potency, µM (titrated, usually from 229 µM), most hits filed as inhibitors; hit rate 28% among 610; further: nearly all actives have a fitted effect of over 45% in size
RECQ1 ADP FP = ADP displacement flagged in RECQ1 inhibitor counter-screen; Potency, µM (top dose mostly 228 µM), actives largely listed as inhibitors; hit rate 27% among 530; ADP fluorescence polarization displacement counterscreen; shares compounds with RECQ1 inh-1; further: nearly all actives have a fitted effect of over 45% in size
RECQ1 inh-2 = RECQ1 helicase inhibition confirmed, round 2; shares compounds with RECQ1 inh-1; recombinant RECQ1 DNA unwinding, red fluorescence; Potency, µM (doses to about 119 µM), actives largely listed as inhibitors; hit rate 15% among 1,100; AID 504841; further: nearly all actives have a fitted effect of over 50% in size
Each line names hits and unclear results; the compound was inactive in the other large screens (follow-up assays come after a bar, where shown). This excerpt belongs to a sample that is enriched for hits. Unless noted, the call rests on the fitted dose curve; in most records, active means well fitted curve in the direction sought with a large enough effect; inconclusive means small, poorly fitted or top-dose-only effect, or another doubt; inactive means no such curve, though single readings can be large; an effect the other way counts as inactive or inconclusive.

O=C(O)CCCCCNC(=O)Cn1nnc2ccccc2c1=O	none
CCOc1ccc(/C=N/NC(=O)c2cc(-c3ccco3)nc3ccccc23)cc1	KDM4E inh inconclusive
CCOc1ccc(C(=O)Nc2cc(-c3ccccc3)no2)cc1	none (no result: PKM2 act, KDM4E inh, APE1 inh, RECQ1 inh-1)
CCOC(=O)c1cc2c(ccn2C)n1Cc1ccccc1C	KDM4E inh inconclusive, RECQ1 inh-1 28µM | RECQ1 inh-2 inconclusive
COc1cccc(C(=O)Nc2nnc(S(=O)(=O)N3CCCc4ccccc43)s2)c1	none (no result: PKM2 act, KDM4E inh, APE1 inh, RECQ1 inh-1)
COC(=O)Nc1ccc(S(=O)(=O)N2CCCCC2C(=O)O)cc1 (stereo not drawn)	none | RECQ1 inh conf inactive | RECQ1 ADP FP inactive
N#CC1=C(N)OC2=C(CC/C2=C\c2ccc(F)cc2)C1c1ccc(F)cc1 (stereo not drawn)	KDM4E inh inconclusive
N#C/C(=C\c1ccc(N2CCOCC2)c([N+](=O)[O-])c1)c1nc2ccccc2[nH]1	APE1 inh inconclusive
CC1=Nc2cc(C(=O)O)ccc2Sc2ccc(Br)cc21	APE1 inh inconclusive, RECQ1 inh-1 0.32µM | RECQ1 inh conf 100µM | RECQ1 ADP FP inactive | RECQ1 inh-2 inactive
CCN(CC)c1ccc(C(=O)NCc2ccc3c(c2)CCN3C(=O)c2ccc(F)cc2)cc1	none (no result: PKM2 act, KDM4E inh, APE1 inh, RECQ1 inh-1)
COc1ccc(S(=O)(=O)/N=C2/NC(=O)/C(=C/c3ccco3)S2)cc1	KDM4E inh inconclusive, APE1 inh inconclusive, RECQ1 inh-1 inconclusive | RECQ1 inh-2 inactive
CCCCCCCCOc1c(OC)cc(/C=C/C(=O)N2CCN(c3ccc(C)c(C)c3)CC2)cc1OC	none (no result: PKM2 act, KDM4E inh)
CC(=O)N(C)/C=C1\Sc2ccccc2C1=O	RECQ1 inh-1 inconclusive | RECQ1 inh-2 inactive
COc1ccc(C(=O)NCc2ccc3c(c2)cc(C)n3C)cc1	KDM4E inh inconclusive, APE1 inh inconclusive, RECQ1 inh-1 inconclusive | RECQ1 inh-2 inactive
NC(=O)CC(NC(=O)Cc1ccc(Br)cc1)c1ccc(NCCc2ccc(F)cc2)c([N+](=O)[O-])c1 (stereo not drawn)	PKM2 act inconclusive
CNc1ccc(Br)cc(C(=O)/C=C/c2cccc(Cl)c2Cl)c1=O	none
CC1(OC(=O)C2CCCC2)C(=O)C=C2C=C3CCCN3C=C2C1=O (stereo not drawn)	none
CCN1CCc2c(sc(NC(=O)CSc3ccccc3)c2-c2nc3ccccc3s2)C1	none (no result: PKM2 act, KDM4E inh, APE1 inh, RECQ1 inh-1)
CC(C)CC(=O)N1CCN(S(=O)(=O)c2ccccc2)CC1	none
Cc1ccc(-c2nn(-c3cccc(F)c3)cc2CN2CCN(c3ccccn3)CC2)o1	PKM2 act 16µM, KDM4E inh inconclusive, RECQ1 inh-1 inconclusive | RECQ1 inh-2 inconclusive
CC(C)(C)[C@@H]1C=C(C(=O)NCc2ccccc2)O[C@H](OCc2ccc(CO)cc2)C1	RECQ1 inh-1 inconclusive | RECQ1 inh conf inactive | RECQ1 ADP FP inconclusive
O=C(CCc1ccccc1)NC(=S)Nc1cc(C(F)(F)F)ccc1N1CCOCC1	RECQ1 inh-1 inconclusive | RECQ1 inh-2 inactive
Cc1cc(C)c(Nc2cc(S(=O)(=O)O)c(N)c3c2C(=O)c2ccccc2C3=O)c(C)c1	APE1 inh inconclusive, RECQ1 inh-1 inconclusive | RECQ1 inh-2 32µM
CCN(CC)C(=O)c1cn(CCC#N)nc1-c1ccc(F)cc1	APE1 inh inconclusive, RECQ1 inh-1 40µM | RECQ1 inh-2 inactive
Cc1ccc(N2CC(C(=O)NCc3ccc(C)n3C)CC2=O)cc1 (stereo not drawn)	KDM4E inh inconclusive, RECQ1 inh-1 inconclusive | RECQ1 inh-2 inactive
COCCn1c(=NC(=O)c2ccc(S(=O)(=O)N3CCc4ccccc4C3)cc2)sc2cc(OC)ccc21	KDM4E inh inconclusive | RECQ1 inh conf inactive | RECQ1 ADP FP inactive
O=C(c1ccco1)N(CCC(c1ccccc1)c1ccco1)Cc1ccccc1 (stereo not drawn)	APE1 inh inconclusive, RECQ1 inh-1 11.2µM | RECQ1 inh conf inconclusive | RECQ1 ADP FP inactive | RECQ1 inh-2 44.7µM
CC1=Nc2ccccc2/C1=C/c1nc(-c2ccc(C)s2)oc1O	KDM4E inh inconclusive, RECQ1 inh-1 inconclusive | RECQ1 inh-2 inconclusive
CC1=C(C(=O)O)N2C(=O)C(NC(=O)C(N)C3=CCC=CC3)C2SC1 (stereo not drawn)	KDM4E inh inconclusive (no result: PKM2 act)
CCN(CC)CCCN1C=C2C(=O)C(C)(OC(=O)CCc3ccccc3)C(=O)C=C2C=C1c1ccc(C#N)cc1 (stereo not drawn)	KDM4E inh inconclusive
Cc1ccc(N2CC(C(=O)NCCC(C)C)CC2=O)cc1 (stereo not drawn)	none
OCc1c[nH]c2ccccc12	none (no result: PKM2 act)
Oc1ccc(NCc2ccccc2OCc2ccc(Cl)cc2)cc1	none (no result: PKM2 act, KDM4E inh, APE1 inh, RECQ1 inh-1)
CC(=Nc1ccccc1N)c1c(C)cc(=O)n(O)c1O	APE1 inh inconclusive (no result: PKM2 act, KDM4E inh)
COc1ccc(NC(=O)c2ccc(OCc3c(C)noc3C)c(OC)c2)cn1	none | RECQ1 inh conf inactive | RECQ1 ADP FP 112µM
Cc1ccccc1CSc1nnnn1-c1ccc(C(N)=O)cc1	none (no result: PKM2 act, KDM4E inh, RECQ1 inh-1)
C=C(C(C)=O)C(O)c1ccco1 (stereo not drawn)	KDM4E inh inconclusive (no result: PKM2 act)
CCN(CC)c1ccc(-c2nc(-c3ccco3)no2)cc1[N+](=O)[O-]	none (no result: PKM2 act, KDM4E inh, APE1 inh, RECQ1 inh-1)
CC(C)(C)Nc1nc(C#N)nc(Nc2ccccc2)n1	none (no result: PKM2 act, KDM4E inh)
O=C(N/N=C/c1cccc(NC(=O)c2ccc(Cl)cc2)c1)c1ccc(O)cc1	APE1 inh inconclusive, RECQ1 inh-1 18µM | RECQ1 inh conf 112µM | RECQ1 ADP FP inactive
O=S(=O)(Nc1nc2ccccc2nc1Nc1cccc(S(=O)(=O)N2CCCCC2)c1)c1ccccc1	KDM4E inh inconclusive, RECQ1 inh-1 inconclusive | RECQ1 inh-2 inconclusive
O=c1nc(/C=C/c2cccn2-c2ccc([N+](=O)[O-])cc2)cc(C(F)(F)F)[nH]1	RECQ1 inh-1 35.5µM | RECQ1 inh-2 inconclusive
